Pf growth 96h = P. falciparum growth inhibition at 96 hour, primary screen for plastid delayed-death inhibitors | P. falciparum luciferase reporter growth, 96 h | Potency, µM (series often up to 28.7 µM), most hits filed as inhibitors | hit rate 6.9% among 320,000 | AID 504834
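Delayed-death screen, second-generation endpoint: infected erythrocytes, 2% hematocrit, 0.05% parasitemia final; 96 hours at 37 C, 5% CO2; luciferase detection reagent; luminescence decrease equals reduced growth.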
Lassa entry inh = inhibitors of Lassa virus binding or cell entry; Potency, µM (titrated, usually from 37.9 µM), most hits filed as inhibitors; hit rate 1.2% among 300,000; Lassa virus pseudotype entry inhibition, cell reporter; calls by dose curve; tested in HEK293 cells; further: nearly all actives have a fitted effect of over 50% in size
CHX counter = counter-screen hit for Shiga toxin inhibitors, cycloheximide; cell reporter, cycloheximide protein synthesis inhibition counterscreen; max response, %; hit rate 12% among 300,000; AID 2314; in the data active means max response mostly above about 13%, no sharp cut-off; inactive means mostly below about 14%; further: read at 38.3 µM for the half of the compounds with a filed dose
Pf growth 48h = inhibits P. falciparum growth in the first generation, 48 h; P. falciparum luciferase growth in erythrocytes, 48 h; AID 504832; Potency, µM (doses to about 28.7 µM), most hits filed as inhibitors; hit rate 5.9% among 310,000
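Cell-based growth assay: transgenic P. falciparum expressing firefly luciferase, cultured in red cells within RPMI 1640 containing 0.5% w/v Albumax, 24 mM bicarbonate and gentamycin. A drop in luciferase activity indicates inhibition.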
Marburg entry inh = blocks Marburg virus binding to or entry into cells; Marburg virus pseudotyped entry inhibition, cell reporter; Potency, µM (doses to about 37.8 µM), hits mostly inhibitors; hit rate 1.8% among 300,000; calls by dose curve; tested in HEK293 cells
Shiga toxin inh = inhibitors of Shiga toxin in Vero cells; Vero cells, Shiga toxin protein synthesis inhibition reporter; inhibition, % at 38.7 µM; hit rate 9.2% among 290,000; in the data active means inhibition mostly above about 28%, no sharp cut-off; inactive means mostly below about 43%
A number is an active result; n = inactive; u = inconclusive; x = no result given; + = active, no number; ! = repeats disagree; [ ] = dose if it differs, or a comment. A selection: hits, their analogues and other compounds. The true share with any hit is near 19%. Unless noted, the call rests on the fitted dose curve; in most records, active means well fitted inhibition curve with a large enough effect; inconclusive means small, poorly fitted or top-dose-only effect, or another doubt; inactive means no such curve, though single readings can be large or run the other way.

SMILES	Pf growth 96h	Lassa entry inh	CHX counter	Pf growth 48h	Marburg entry inh	Shiga toxin inh
CN1C(=O)/C(=C\c2ccc(N3CCCCC3)o2)C(=O)NC1=S	n	u	27	n	u	38
N#CC[C@H](Cc1ccccc1)N1CCN(Cc2ccccc2)CCC1=O	n	x	n	n	x	n
Cc1ccc(S(=O)(=O)N(C)CC(=O)OCc2nnc(-c3ccccc3)o2)cc1	n	n	n	n	n	n
CN(/N=C/c1ccc2c(c1)OCO2)c1nc(N2CCOCC2)nc(N2CCOCC2)n1	n	n	n	n	n	n
CCN(CCn1cccn1)C(=O)c1cc(COc2ccccc2SC)on1	n	n	65	n	n	94
CC(=O)OC[C@H]1O[C@H](CCO/N=C(\C)CCC(=O)OC[C@H]2O[C@H](C#Cc3ccccc3)C=C[C@@H]2Oc2ccc(C)cc2)C=C[C@@H]1OC(C)=O	x	x	x	x	n	x
NC(=S)N/N=C/c1ccc2cccc(OCc3ccccc3)c2n1	u	u	n	15µM	u	n
O=C(Oc1ccc(/C=N/NC(=O)c2ccccc2F)cc1)c1ccccc1	u	x	27	n	x	83
Cc1cc(S(=O)(=O)Nc2cccc(O)c2)c(C)s1	n	n	n	u	n	n
CN1c2ccccc2C(C)(C)C12C=Nc1c(cc(N3CCOCC3)c3ccccc13)O2 (stereo unspecified)	u	u	n	u	u	n
O=C(/C(=C(\[O-])c1ccccc1)[n+]1ccc2ccccc2c1)c1ccc(Cl)cc1	u	u	n	u	n	68
Cc1ccc(C(=O)CNc2nc3c(c(=O)[nH]c(=O)n3C)n2Cc2ccccc2)cc1	9.3µM	n	n	13µM	n	n
COc1ccc(C(=O)Nc2ccc(C)cc2C(=O)c2ccccc2)c(OC)c1	u	n	n	n	n	n
CNC(=O)COC(=O)c1ccccc1Nc1ccccc1	n	n	17	n	u	118
CC(=O)Nc1ccc(NC(=O)c2ccc(OCc3c(C)noc3C)cc2)cc1	x	n	x	x	n	x
COc1ccc(C(=O)NC(=S)NNC(=O)COc2ccccc2)cc1	n	n	n	n	u	n
COc1ccccc1-c1nnc(SCC(=O)N2CCOCC2)o1	n	n	n	n	n	n
Cc1ccc(/C=N/NC(=O)c2cc(C)oc2C)o1	n	n	15	n	n	n
COc1ccc(O)c(CN2CCCC(N3CCc4ccccc4C3)C2)c1 (stereo unspecified)	u	x	n	11.7µM	x	n
Cc1nn(C)cc1C(=O)Nc1c(C)nn(Cc2ccccc2Cl)c1C	u	n	n	n	u	n
COc1ccc(NS(=O)(=O)c2cc(NC(=O)c3ccc(C)s3)ccc2N2CCOCC2)cc1	13µM	u	n	u	u	n
CCO[C@H]1OC(C(=O)NC2CC2)=C[C@@H](C)[C@@H]1CCCO	n	x	n	n	x	n
c1ccc2[nH]c(-c3ccncc3)nc2c1	u	n	19	n	u	68
Cc1ccc(S(=O)(=O)NCC(=O)OCC(=O)c2c(N)n(C)c(=O)n(C)c2=O)cc1	n	n	n	n	u	n
O=C(Nc1ccc(Cl)c(C(F)(F)F)c1)NC1CC2CCCC(C1)N2Cc1ccccc1 (stereo unspecified)	u	u	n	u	8.9µM	n
SMILES	Pf growth 96h	Lassa entry inh	CHX counter	Pf growth 48h	Marburg entry inh	Shiga toxin inh
N#Cc1cn(CCOc2ccc(F)cc2)c2ccccc12	n	n	n	10.4µM	n	n
COc1cc2[nH]c(=S)nc(NCC3CCCO3)c2cc1OC (stereo unspecified)	n	n	n	u	n	n
CCOC(=O)CN1CC23C=CC(O2)C(C(=O)NC2CCCCCC2)C3C1=O (stereo unspecified)	u	x	n	x	x	n
COc1ccc(S(=O)(=O)N2CCCCCC2)cc1C(=O)NCc1ccc(C)cc1	11.7µM	x	x	14.7µM	x	x
CC1CCCCN1CCNC(=O)c1cc2c(=O)n(C)c3ccccc3c2n1C (stereo unspecified)	n	x	n	x	x	n
CCOc1ccc(NC(=O)Cn2c(=O)n(CCCCC(=O)NCCc3ccc(Cl)cc3)c(=O)c3ccccc32)cc1	x	u	x	x	n	x
CO/N=C/c1ccc(Oc2ccc(C)cc2)c([N+](=O)[O-])c1	n	n	43.3	n	u	n
Brc1ccsc1/C=N/Nc1ccccc1	x	n	x	x	n	x
COc1cccc(N2CCN(C(=O)c3cccc(-n4c(C)nc5cccnc54)c3)CC2)c1	x	n	x	x	x	x
CC1(NCc2ccc(Cl)cc2)COP(=O)(NCc2ccccc2)OC1 (stereo unspecified)	x	n	x	x	n	x
Cc1cccc(N(Cc2ccccc2)C(=O)c2cc(S(=O)(=O)N3CCOCC3)ccc2Cl)c1	u	u	x	12µM	13µM	x
Cc1ccnc(Sc2ncccc2[N+](=O)[O-])n1	x	n	n	n	n	n
Cc1ccc(-c2ccc(/C=N/NC(=O)CN3CCCC3)o2)cc1Cl	n	n	n	n	u	n
CN(C)c1ccc(NC(=O)CSc2nc(N)c(C(=O)Nc3ccc(N(C)C)cc3)s2)cc1	u	u	31	u	u	n
C#CCOCCOCCOCCNc1nc(N2CCN(C(=O)[C@H](C)n3cc(CCCN=C(N)N)nn3)CC2)nc(N2CCN(C(=O)[C@H](Cc3ccc(O)cc3)n3cc(CCO)nn3)CC2)n1	u	n	n	n	n	n
C=CCn1c(C)cc(-c2csc(NC(=O)C3=COCCO3)n2)c1C	u	n	x	5.2µM	n	x
O=S(=O)(Nc1ccc(Cl)cn1)c1ccc(Cl)cc1	u	x	n	n	x	n
Cc1ccc(NC(=S)/N=C(\N)Nc2nc(C)c3cc(C)c(C)cc3n2)cc1C	10µM	u	n	u	u	n
Cc1ccc(CCNS(=O)(=O)c2ccc3c(c2)C(C(C)C)C(=O)N3)cc1 (stereo unspecified)	x	n	x	x	x	x
COc1ccc(C(=O)N/N=C/c2ccc3cccc(OCc4ccccc4)c3n2)cc1	n	u	22	u	u	61
O=C(Nc1cccc(Br)c1)c1cc(-c2ccc3c(c2)OCCO3)on1	x	n	x	x	u	x
COc1ccc(NS(=O)(=O)c2cc(NC(=O)c3cccs3)ccc2N2CCCC2)cc1	u	u	n	n	u	n
CC(C)c1ccc(/C=N/NC(=O)CC(=O)NC2CCCCC2)cc1	n	n	n	n	n	n
Cc1c(C(=O)NCc2ccccc2Cl)cccc1-n1cnc2cccnc21	x	n	x	x	x	x
CC12CN(C(=O)c3ccccc3Br)CC(C)(CN(C(=O)c3ccccc3Br)C1)C2=O	n	n	n	u	n	n
SMILES	Pf growth 96h	Lassa entry inh	CHX counter	Pf growth 48h	Marburg entry inh	Shiga toxin inh
Cc1cccc(OCCSc2nnc(-c3ccoc3C)n2C)c1	12µM	n	n	n	n	n
O=C(NC1CCCC1)c1cc2nc(-c3ccccc3)cc(-c3ccccc3)n2n1	u	x	n	u	x	n
COc1ccc([C@H]2CC(=O)C=C(c3cc4ccccc4c4ccccc34)C2)cc1	u	x	x	n	x	x
Cc1ccc(C)c2[nH]c(=O)c(CCNC(=O)c3cc4ccccc4o3)cc12	u	x	n	u	x	n
COc1cc(C(=O)c2c(C)c(CCC#N)n3ccccc23)cc(OC)c1OC	n	n	n	9.28µM	n	n
Cc1ccc(NC(=O)N2CCCC2C(=O)Nc2ccc3c(c2)OCO3)cc1 (stereo unspecified)	n	n	n	n	n	n
COc1ccc(OCC(=O)Nc2ccc(NC(=O)c3ccccc3Cl)c(OC)c2)cc1	n	n	n	n	n	n
C=CCOC(=O)C1=C(C)NC(SCC(=O)Nc2nccs2)=C(C#N)C1c1cccs1 (stereo unspecified)	4.1µM	u	n	4.7µM	u	n
CS(=O)(=O)N1CCC(C(=O)Nc2cc(Cl)c(Cl)cc2Cl)CC1	2.1µM	n	n	n	n	n
Cc1ccc(C(=O)Nc2ccc3c(c2)CCC3)o1	x	u	63.1	n	u	98.5
CCCCOc1ccc(OCCCN2CCOCC2)cc1	n	n	n	n	n	n
COc1ccccc1CNC(=O)CC1Sc2ccccc2NC1=O (stereo unspecified)	u	x	n	n	n	n

Compound activity as filed in PubChem.
